What follows are molecules tested against T1, Aspartate--tRNA(Asp/Asn) ligase (Mycobacterium tuberculosis (strain ATCC 25618 / H37Rv)) (UniProt P9WFW3) (assay: Assay for Asp RNA synthetase-1 from Mycobacterium tuberculosis). Settings: 30 µM.
T1 sequence (whole entry): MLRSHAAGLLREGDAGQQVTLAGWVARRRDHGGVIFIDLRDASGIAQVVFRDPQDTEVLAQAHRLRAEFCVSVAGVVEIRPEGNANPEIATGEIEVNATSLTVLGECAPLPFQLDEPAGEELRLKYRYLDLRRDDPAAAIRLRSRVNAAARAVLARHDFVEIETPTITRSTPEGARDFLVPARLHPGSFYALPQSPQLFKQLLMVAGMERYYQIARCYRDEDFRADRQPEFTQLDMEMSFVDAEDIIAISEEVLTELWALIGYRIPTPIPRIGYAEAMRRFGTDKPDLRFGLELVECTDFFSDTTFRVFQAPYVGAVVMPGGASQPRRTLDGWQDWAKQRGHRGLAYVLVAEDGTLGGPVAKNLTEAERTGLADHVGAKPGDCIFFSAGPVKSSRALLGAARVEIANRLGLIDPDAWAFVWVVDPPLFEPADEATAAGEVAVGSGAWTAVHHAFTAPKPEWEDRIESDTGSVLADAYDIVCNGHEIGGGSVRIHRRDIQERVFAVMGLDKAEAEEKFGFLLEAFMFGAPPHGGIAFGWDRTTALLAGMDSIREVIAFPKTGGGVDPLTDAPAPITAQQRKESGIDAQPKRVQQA
Type: functional
Design: scale not given: direction of the effect not stated beside the values

Structure (SMILES)	Percent Effect
C[C@H]1C[C@@H]2CCN(C(=O)c3cccn3C)C[C@H]2O1	-3.96%
CCc1nc(CC(=O)N2CCCC2Cn2cccn2)cs1 (stereo not given)	0.426%
COc1ccc(C)cc1CSCCn1nc2ccccn2c1=O	-3.83%
Cc1cc(-c2nn(C)c(Cl)c2CN2CCOCC2CC(=O)O)no1 (stereo not given)	-2.48%
Cn1cc(C2COC3(CCN(C(=O)Cn4cccn4)CC3)C2)cn1 (stereo not given)	8.57%
C[S+]([O-])c1nncn1CC(=O)c1cccc(Cl)c1 (stereo not given)	-0.917%
Cc1nc(N)sc1C(=O)N1CCCC(c2nccn2CCCN(C)C)C1 (stereo not given)	-0.893%
Cc1[nH]ccc1C(=O)N1CCC(c2nnc(Cn3ccnc3)n2C)CC1	-1.28%
CCOCC1CN(C(=O)c2ccncc2)Cc2nn(C)cc21 (stereo not given)	4.25%
CC(C)CN1C[C@H]2CCN(Cc3cccnc3)CC[C@H]2S1(=O)=O	-4.32%
OCC1CCCN1c1cc(N2CCc3ccccc3C2)ncn1 (stereo not given)	1.24%
CC(Cc1ccco1)NC(=O)Nc1ccc(N2CCOCC2)nc1 (stereo not given)	-3.59%
CNC(=O)CS(=O)(=O)Cc1coc(-c2ccc(OC)cc2)n1	-0.993%
Cc1cc(CN2CC[C@H]3C(=O)N(c4ccccc4)CCO[C@H]3C2)no1	-4.96%
CN(C)Cc1ccnc(C2CCCN2Cc2ccncc2)n1 (stereo not given)	-3.02%
O=C(COc1ccc(C(F)(F)F)cc1)NS(=O)(=O)c1cccnc1	6.95%
Cc1ccc(C(=O)N2CCN(C(=O)NC(C)Cn3ccnc3)CC2)o1 (stereo not given)	-1.92%
Cn1nnc2c1CCN(Cc1nccs1)C2COCc1ccccc1 (stereo not given)	2.63%
CCOc1cc(C(=O)N2CCCC(c3noc(C)n3)C2)ccn1 (stereo not given)	0.253%
Cc1ccsc1CN(C)C(=O)Cn1nc(-c2ccc(F)cc2)oc1=O	10.3%

Structure (SMILES)	Percent Effect
CC(COc1ccccc1)NCc1nc(-c2cccnc2)no1 (stereo not given)	-2.31%
Cn1cnnc1C1CCCN(C(=O)NCCOc2ccccc2)C1 (stereo not given)	-4.29%
CCc1nccn1C1CCCN(C(=O)c2ccc3c(c2)OCO3)C1 (stereo not given)	-0.182%
CC(NC(=O)NCCCOC1CCCCC1)c1nncn1C (stereo not given)	-3.32%
CCOCC(O)CN1CCN(C(=O)c2ccnc(N(C)C)c2)CC1 (stereo not given)	-2.58%
CSc1ccc(C(CN)N2CCc3sccc3C2)cc1 (stereo not given)	-1.53%
COc1cccc(N2CCN(Cc3ccc(NC(C)=O)cc3)CC2=O)c1	-1.75%
c1ccc(CCN2CCN(c3ccc4nncn4n3)CC2)nc1	1.58%
FC(F)(F)Cc1noc(CN2CCCC2c2noc(C3CC3)n2)n1 (stereo not given)	8.91%
CCc1nc(CN2CCCN(Cc3cnn(C)c3)CC2)no1	-10.6%
Cc1nc(C)n(CC2CCCCN2Cc2ncc(C(C)(C)C)o2)n1 (stereo not given)	-7.07%
O=C1CC(c2ccccc2)c2c(n3ccsc3nc2=O)N1 (stereo not given)	-1.74%
O=C(NCCC1=CCCCC1)C1CCN(c2ccc3nncn3n2)CC1	-1.42%
Cc1nc(N2CC[C@@H](NC(=O)c3cnccn3)[C@H](O)C2)c2ccsc2n1	-1.04%
Cc1ccc(CN2CCCn3nnc(COCC4CC4)c3C2)s1	-4.16%
O=C(c1cccs1)N1CCC(n2nc(-c3ccco3)ccc2=O)CC1	-0.968%
CN(Cc1ccco1)Cc1ccccc1CNC(=O)c1ccncc1	-0.97%
Cn1ccc(C(=O)NCc2cccc(CN3CCCC3)c2)cc1=O	1.53%
CN(Cc1ncc[nH]1)S(=O)(=O)c1cccc(C(=O)N2CCOCC2)c1	8.16%
CC(NC(=O)CN(C)S(C)(=O)=O)c1nnc2n1CCCCC2 (stereo not given)	5%

Each molecule was assayed against Shiga toxin 2 (Escherichia coli O157:H7) (UniProt P09385+P09386) (assay: E. coli 0.157:H7 Shiga Toxin SOP - stx2 screening assay). Settings: 30 µM.
Type: functional
Design: scale not given: direction of the effect not stated beside the values

Structure (SMILES)	Percent Effect
C[C@H]1C[C@@H]2CCN(C(=O)c3cccn3C)C[C@H]2O1	-0.37%
CCc1nc(CC(=O)N2CCCC2Cn2cccn2)cs1 (stereo not given)	10.2%
COc1ccc(C)cc1CSCCn1nc2ccccn2c1=O	6.71%
Cc1cc(-c2nn(C)c(Cl)c2CN2CCOCC2CC(=O)O)no1 (stereo not given)	19.9%
Cn1cc(C2COC3(CCN(C(=O)Cn4cccn4)CC3)C2)cn1 (stereo not given)	-7.73%
C[S+]([O-])c1nncn1CC(=O)c1cccc(Cl)c1 (stereo not given)	-33.8%
Cc1nc(N)sc1C(=O)N1CCCC(c2nccn2CCCN(C)C)C1 (stereo not given)	12.2%
Cc1[nH]ccc1C(=O)N1CCC(c2nnc(Cn3ccnc3)n2C)CC1	-20.6%
CCOCC1CN(C(=O)c2ccncc2)Cc2nn(C)cc21 (stereo not given)	-22.5%
CC(C)CN1C[C@H]2CCN(Cc3cccnc3)CC[C@H]2S1(=O)=O	4.22%
OCC1CCCN1c1cc(N2CCc3ccccc3C2)ncn1 (stereo not given)	-49.8%
CC(Cc1ccco1)NC(=O)Nc1ccc(N2CCOCC2)nc1 (stereo not given)	15%
CNC(=O)CS(=O)(=O)Cc1coc(-c2ccc(OC)cc2)n1	-5.58%
Cc1cc(CN2CC[C@H]3C(=O)N(c4ccccc4)CCO[C@H]3C2)no1	-8.26%
CN(C)Cc1ccnc(C2CCCN2Cc2ccncc2)n1 (stereo not given)	-14.5%
O=C(COc1ccc(C(F)(F)F)cc1)NS(=O)(=O)c1cccnc1	15%
Cc1ccc(C(=O)N2CCN(C(=O)NC(C)Cn3ccnc3)CC2)o1 (stereo not given)	17.6%
Cn1nnc2c1CCN(Cc1nccs1)C2COCc1ccccc1 (stereo not given)	-58%
CCOc1cc(C(=O)N2CCCC(c3noc(C)n3)C2)ccn1 (stereo not given)	28.1%
Cc1ccsc1CN(C)C(=O)Cn1nc(-c2ccc(F)cc2)oc1=O	-7.45%

Structure (SMILES)	Percent Effect
CC(COc1ccccc1)NCc1nc(-c2cccnc2)no1 (stereo not given)	1.39%
Cn1cnnc1C1CCCN(C(=O)NCCOc2ccccc2)C1 (stereo not given)	-30.2%
CCc1nccn1C1CCCN(C(=O)c2ccc3c(c2)OCO3)C1 (stereo not given)	11.8%
CC(NC(=O)NCCCOC1CCCCC1)c1nncn1C (stereo not given)	-6.91%
CCOCC(O)CN1CCN(C(=O)c2ccnc(N(C)C)c2)CC1 (stereo not given)	-13.4%
CSc1ccc(C(CN)N2CCc3sccc3C2)cc1 (stereo not given)	-31.4%
COc1cccc(N2CCN(Cc3ccc(NC(C)=O)cc3)CC2=O)c1	-2.21%
c1ccc(CCN2CCN(c3ccc4nncn4n3)CC2)nc1	-28.9%
FC(F)(F)Cc1noc(CN2CCCC2c2noc(C3CC3)n2)n1 (stereo not given)	16.4%
CCc1nc(CN2CCCN(Cc3cnn(C)c3)CC2)no1	-4.68%
Cc1nc(C)n(CC2CCCCN2Cc2ncc(C(C)(C)C)o2)n1 (stereo not given)	-41%
O=C1CC(c2ccccc2)c2c(n3ccsc3nc2=O)N1 (stereo not given)	-13.6%
O=C(NCCC1=CCCCC1)C1CCN(c2ccc3nncn3n2)CC1	-16.7%
Cc1nc(N2CC[C@@H](NC(=O)c3cnccn3)[C@H](O)C2)c2ccsc2n1	-6.15%
Cc1ccc(CN2CCCn3nnc(COCC4CC4)c3C2)s1	0.0593%
O=C(c1cccs1)N1CCC(n2nc(-c3ccco3)ccc2=O)CC1	6.63%
CN(Cc1ccco1)Cc1ccccc1CNC(=O)c1ccncc1	12.1%
Cn1ccc(C(=O)NCc2cccc(CN3CCCC3)c2)cc1=O	-46.4%
CN(Cc1ncc[nH]1)S(=O)(=O)c1cccc(C(=O)N2CCOCC2)c1	-12.2%
CC(NC(=O)CN(C)S(C)(=O)=O)c1nnc2n1CCCCC2 (stereo not given)	-25.1%

Reference: ChEMBL document CHEMBL3988442, “University of Dundee, Small-Polar-MMV Screening Library” (2021)
